Experimental data as given in the supplement of paper PMC10849652.
The full data set covers some 7,900 targets. This sample favours those with a hit. About 0.6% of all pairs of compound and target were hits.

Experiments:
Assay in all cases: log2 fold change, soluble protein after heating vs DMSO (PISA); higher = thermal stabilisation; K562 cells, 10 uM, 30 min; active = over 0.2 and 3.5 SD of the protein, either way, in both replicates (recomputed)
[1] = compound: CC1=C(C=C(C=C1)NC(=O)C2=CC(=CC=C2)C(C)(C)C#N)NC3=CC4=C(C=C3)N=CN(C4=O)C
In short: (§1)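 K562 cells (2×10^6 cells/mL) were treated with 10 μM compound for 30 min, and aliquots were heated for 3 min over 48°C-58°C. Pooled aliquots were extracted in PBS with 0.5% NP-40 at 4°C, and the supernatant after 21,000xg for 90 min was measured by TMTpro 16plex LC-MS/MS with channel sums equalised. Reported thermal stability, relative to control samples and from duplicates, is a log2 fold change.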

[2] = compound: CC1=C(C=C(C=C1)NC(=O)C2=CC(=CC=C2)N(C)C)NC(=O)C3=CC=C(C=C3)O
In short: as §1

[3] = compound: CC1=CC=C(C=C1)SC2=C3C=C(SC3=CN=C2)C(=O)N
In short: as §1

[4] = compound: CC1=NC(=CC=C1)C2=C(N=C(N2)C(C)(C)C)C3=CC4=NC=CN=C4C=C3
In short: as §1

[5] = compound: CCCCN(Cc1ccc(C(=O)NO)cc1)C(=O)Nc1ccccc1 [Nexturastat A]
In short: as §1

[6] = compound: CCCS(=O)(=O)Nc1ccc(F)c(C(=O)c2c[nH]c3ncc(-c4ccc(Cl)cc4)cc23)c1F [vemurafenib]
In short: as §1

[7] = compound: CCCS(=O)(=O)Nc1ccc(F)c(C(=O)c2c[nH]c3ncc(Cl)cc23)c1F
In short: as §1

[8] = compound: CCCc1cc(C)[nH]c(=O)c1CNC(=O)c1cc(-c2ccnc(N3CCN(C)CC3)c2)cc2c1cnn2C(C)C
In short: as §1

[9] = compound: CCN(CC)Cc1ccc2cc(COC(=O)Nc3ccc(C(=O)NO)cc3)ccc2c1 [givinostat]
In short: as §1

[10] = compound: CCN(CCCOc1ccc2c(Nc3cc(CC(=O)Nc4cccc(F)c4)[nH]n3)ncnc2c1)CCOP(=O)(O)O [barasertib]
In short: as §1

[11] = compound: CC[C@@H]1C(=O)N(C)c2cnc(Nc3ccc(C(=O)NC4CCN(C)CC4)cc3OC)nc2N1C1CCCC1
In short: as §1

[12] = compound: CC[C@@H]1C(=O)N(C)c2cnc(Nc3ccc(C(=O)N[C@H]4CC[C@H](N5CCN(CC6CC6)CC5)CC4)cc3OC)nc2N1C(C)C [volasertib]
In short: as §1

[13] = compound: CC[C@H](C)N1C=C(C2=C(C=C(C=C21)C3=CN=C(C=C3)N4CCNCC4)C(=O)NCC5=C(C=C(NC5=O)C)C)C
In short: as §1

[14] = compound: CC[C@H](C)[C@@H](C(=O)N[C@@H]([C@@H](C)O)C(=O)N[C@@H](CC(C)C)C(=O)[C@]1(CO1)C)NC(=O)[C@H]([C@@H](C)CC)N(C)C(=O)C [epoxomicin]
In short: as §1

[15] = compound: CCn1c(C(=O)N(C2CC2)C2CC2)cc2c3c(ncn3C)c(Nc3cc(C)n(C)n3)nc21
In short: as §1

[16] = compound: CCn1cc(-c2ccnc3[nH]c(-c4cccc(CN(C)C)c4)cc23)c(-c2ccc(NC(=O)N(C)C)cc2)n1
In short: as §1

[17] = compound: CN(C)CC(=O)Nc1ccc2[nH]c(=O)c3ccccc3c2c1
In short: as §1

[18] = compound: CN(CCOC1=CC=C(C=C1)C[C@H]2C(=O)NC(=O)S2)C3=CC=CC=N3 (racemic) [rosiglitazone]
In short: as §1

[19] = compound: CN1C2=C(C3=C1C(=O)N(N=C3)CC4=CC(=CC=C4)N)SC(=C2)S(=O)C
In short: as §1

[20] = compound: CN1CCC(CNc2ccc3ncc(-c4cccc(OC(F)(F)F)c4)n3n2)CC1
In short: as §1

Measured: log2 fold change

CD63 (UniProt P08962)
Sequence of UniProt P08962 (P08962 whole entry, looked up): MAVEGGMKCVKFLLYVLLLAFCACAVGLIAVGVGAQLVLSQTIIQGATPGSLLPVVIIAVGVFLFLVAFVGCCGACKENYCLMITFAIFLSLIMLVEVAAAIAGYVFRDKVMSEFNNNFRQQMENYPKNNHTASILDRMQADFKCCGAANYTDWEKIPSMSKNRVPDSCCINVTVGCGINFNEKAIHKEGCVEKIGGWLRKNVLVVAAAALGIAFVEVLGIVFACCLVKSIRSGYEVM
inactive: [1] -0.007 | [2] 0.056 | [3] 0.004 | [4] 0.009 | [5] -0.072 | [6] 0.064 | [7] -0.007 | [8] -0.125 | [9] 0.096 | [10] -0.025 | [11] -0.013 | [12] 0.048 | [13] -0.013 | [14] -0.019 | [15] 0.017 | [16] 0.06 | [17] 0.01 | [18] 0.04 | [19] 0.012 | [20] 0.018

CASP3 (UniProt P42574)
Sequence of UniProt P42574 (P42574 whole entry, looked up): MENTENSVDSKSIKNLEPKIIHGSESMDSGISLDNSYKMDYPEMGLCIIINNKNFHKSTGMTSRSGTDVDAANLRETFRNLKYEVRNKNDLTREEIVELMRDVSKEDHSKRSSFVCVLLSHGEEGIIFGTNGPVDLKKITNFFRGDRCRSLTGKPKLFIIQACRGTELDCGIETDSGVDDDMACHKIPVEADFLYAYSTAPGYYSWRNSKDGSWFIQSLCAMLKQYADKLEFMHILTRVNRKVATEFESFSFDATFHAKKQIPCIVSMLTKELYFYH
inactive: [1] -0.049 | [2] 0.086 | [3] 0.009 | [4] 0.065 | [5] -0.025 | [6] -0.009 | [7] 0.022 | [8] 0.113 | [9] -0.029 | [10] -0.005 | [11] 0.012 | [12] 0.014 | [13] -0.033 | [15] 0 | [16] 0.018 | [17] -0.021 | [18] 0.014 | [19] -0.097 | [20] 0.019
active: [14] 0.273

CMTR1 (UniProt Q8N1G2)
Sequence of UniProt Q8N1G2 (Q8N1G2 whole entry, looked up): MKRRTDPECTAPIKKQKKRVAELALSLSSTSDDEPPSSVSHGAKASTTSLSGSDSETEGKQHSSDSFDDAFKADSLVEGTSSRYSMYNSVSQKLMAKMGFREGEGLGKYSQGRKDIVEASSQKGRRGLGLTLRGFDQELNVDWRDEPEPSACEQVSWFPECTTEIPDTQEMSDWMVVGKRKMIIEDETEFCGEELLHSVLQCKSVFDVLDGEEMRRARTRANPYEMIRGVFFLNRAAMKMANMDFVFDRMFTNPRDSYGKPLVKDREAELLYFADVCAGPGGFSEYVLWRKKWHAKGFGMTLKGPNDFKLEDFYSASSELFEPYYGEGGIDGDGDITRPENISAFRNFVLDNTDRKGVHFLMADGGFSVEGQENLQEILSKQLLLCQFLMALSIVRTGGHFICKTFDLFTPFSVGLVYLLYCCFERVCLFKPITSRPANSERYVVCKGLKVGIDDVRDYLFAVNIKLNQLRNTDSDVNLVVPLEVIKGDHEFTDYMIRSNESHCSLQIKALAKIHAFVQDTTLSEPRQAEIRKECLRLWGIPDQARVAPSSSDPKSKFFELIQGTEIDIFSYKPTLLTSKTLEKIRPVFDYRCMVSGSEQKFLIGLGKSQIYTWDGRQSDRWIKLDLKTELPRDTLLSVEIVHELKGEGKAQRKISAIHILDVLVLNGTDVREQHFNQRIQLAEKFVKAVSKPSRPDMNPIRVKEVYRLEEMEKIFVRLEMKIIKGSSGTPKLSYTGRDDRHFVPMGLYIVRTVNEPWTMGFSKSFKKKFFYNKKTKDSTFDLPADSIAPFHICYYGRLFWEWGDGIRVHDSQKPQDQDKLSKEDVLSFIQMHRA
inactive: [1] -0.012 | [2] -0.003 | [3] -0.021 | [4] 0.083 | [5] -0.069 | [6] 0.03 | [7] 0.005 | [8] -0.004 | [9] -0.062 | [10] 0.054 | [11] -0.053 | [12] -0.199 | [13] 0.024 | [14] 0.039 | [15] -0.01 | [16] -0.049 | [17] 0.038 | [18] 0.03 | [19] -0.055 | [20] -0.037

CDC42BPB (UniProt Q9Y5S2)
Sequence of UniProt Q9Y5S2 (Q9Y5S2 whole entry, looked up): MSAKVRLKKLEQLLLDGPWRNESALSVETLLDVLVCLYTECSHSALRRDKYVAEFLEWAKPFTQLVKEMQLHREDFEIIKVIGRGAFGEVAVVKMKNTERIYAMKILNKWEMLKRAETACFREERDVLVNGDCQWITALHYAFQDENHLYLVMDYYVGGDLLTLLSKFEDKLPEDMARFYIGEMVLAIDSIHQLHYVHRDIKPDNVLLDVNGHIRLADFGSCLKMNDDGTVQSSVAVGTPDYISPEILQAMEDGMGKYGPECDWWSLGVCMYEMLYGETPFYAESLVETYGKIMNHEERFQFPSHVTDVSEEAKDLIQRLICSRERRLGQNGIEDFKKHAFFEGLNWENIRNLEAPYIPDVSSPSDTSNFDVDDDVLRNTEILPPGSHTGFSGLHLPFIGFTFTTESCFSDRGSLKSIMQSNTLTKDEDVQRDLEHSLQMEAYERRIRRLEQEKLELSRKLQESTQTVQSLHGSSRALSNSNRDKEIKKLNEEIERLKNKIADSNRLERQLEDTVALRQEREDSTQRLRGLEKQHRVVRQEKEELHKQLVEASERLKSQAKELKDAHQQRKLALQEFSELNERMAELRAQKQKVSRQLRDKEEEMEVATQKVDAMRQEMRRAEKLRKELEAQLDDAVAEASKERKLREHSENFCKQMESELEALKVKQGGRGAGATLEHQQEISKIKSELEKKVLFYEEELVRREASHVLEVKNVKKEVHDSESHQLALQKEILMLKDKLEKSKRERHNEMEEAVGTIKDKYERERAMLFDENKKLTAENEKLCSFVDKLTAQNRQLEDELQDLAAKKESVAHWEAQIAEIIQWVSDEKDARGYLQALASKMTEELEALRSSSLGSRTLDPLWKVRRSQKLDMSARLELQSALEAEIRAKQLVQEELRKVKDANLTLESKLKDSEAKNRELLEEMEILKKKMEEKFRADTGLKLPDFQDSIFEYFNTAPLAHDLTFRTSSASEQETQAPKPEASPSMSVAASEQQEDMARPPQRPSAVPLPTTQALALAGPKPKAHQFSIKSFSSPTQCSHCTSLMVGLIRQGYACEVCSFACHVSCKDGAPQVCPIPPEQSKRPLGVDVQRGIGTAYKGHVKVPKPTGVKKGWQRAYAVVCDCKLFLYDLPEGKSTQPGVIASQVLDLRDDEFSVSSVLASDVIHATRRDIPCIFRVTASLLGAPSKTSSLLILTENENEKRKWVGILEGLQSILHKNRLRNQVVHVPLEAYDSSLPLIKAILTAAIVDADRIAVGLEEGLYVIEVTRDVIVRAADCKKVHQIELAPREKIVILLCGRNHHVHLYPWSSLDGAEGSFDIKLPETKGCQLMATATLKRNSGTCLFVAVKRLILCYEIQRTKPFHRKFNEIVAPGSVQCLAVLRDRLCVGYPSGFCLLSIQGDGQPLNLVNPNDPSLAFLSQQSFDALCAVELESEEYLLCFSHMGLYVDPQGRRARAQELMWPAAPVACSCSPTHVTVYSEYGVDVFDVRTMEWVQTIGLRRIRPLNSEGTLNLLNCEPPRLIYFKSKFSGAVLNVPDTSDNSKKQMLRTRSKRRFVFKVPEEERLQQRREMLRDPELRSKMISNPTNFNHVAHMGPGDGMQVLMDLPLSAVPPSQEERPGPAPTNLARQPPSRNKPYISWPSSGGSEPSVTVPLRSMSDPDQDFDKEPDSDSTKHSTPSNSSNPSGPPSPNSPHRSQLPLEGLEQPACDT
inactive: [1] -0.073 | [2] -0.07 | [3] -0.034 | [4] -0.072 | [5] 0.052 | [6] -0.046 | [7] -0.034 | [8] 0.079 | [9] -0.096 | [10] -0.087 | [11] 0.171 | [12] 0.051 | [13] -0.105 | [14] -0.065 | [15] 0.008 | [16] 0.062 | [17] 0.046 | [18] 0.049 | [19] 0.048 | [20] -0.195

CCDC59 (UniProt Q9P031)
inactive: [1] -0.067 | [2] -0.017 | [3] -0.144 | [4] -0.213 | [6] -0.037 | [7] 0.008 | [8] 0.113 | [9] 0.086 | [10] -0.013 | [11] 0.065 | [12] 0.186 | [13] -0.006 | [14] -0.067 | [15] -0.013 | [16] 0.088 | [17] -0.08 | [18] -0.064 | [19] 0.394 | [20] 0.176
active: [5] 0.549

CCNK isoform 4 (UniProt O75909)
inactive: [1] 0 | [2] 0.032 | [3] -0.032 | [4] -0.011 | [5] 0.024 | [6] -0.088 | [7] 0 | [8] 0.038 | [9] 0.014 | [10] -0.063 | [11] 0.099 | [12] 0.045 | [13] -0.018 | [14] -0.254 | [15] 0.025 | [16] 0.129 | [17] -0.051 | [18] -0.038 | [19] 0.105 | [20] 0.032

CPSF3 (UniProt Q9UKF6)
inactive: [1] -0.014 | [2] 0.005 | [3] -0.006 | [4] -0.012 | [5] -0.085 | [6] 0.017 | [7] 0.063 | [8] -0.001 | [9] -0.03 | [10] 0.022 | [11] -0.105 | [13] 0.043 | [14] -0.013 | [15] -0.032 | [16] -0.008 | [17] 0.033 | [18] 0.014 | [19] -0.032 | [20] 0.003
active: [12] -0.252

CSNK2A2 (UniProt P19784)
Sequence of UniProt P19784 (P19784 whole entry, looked up): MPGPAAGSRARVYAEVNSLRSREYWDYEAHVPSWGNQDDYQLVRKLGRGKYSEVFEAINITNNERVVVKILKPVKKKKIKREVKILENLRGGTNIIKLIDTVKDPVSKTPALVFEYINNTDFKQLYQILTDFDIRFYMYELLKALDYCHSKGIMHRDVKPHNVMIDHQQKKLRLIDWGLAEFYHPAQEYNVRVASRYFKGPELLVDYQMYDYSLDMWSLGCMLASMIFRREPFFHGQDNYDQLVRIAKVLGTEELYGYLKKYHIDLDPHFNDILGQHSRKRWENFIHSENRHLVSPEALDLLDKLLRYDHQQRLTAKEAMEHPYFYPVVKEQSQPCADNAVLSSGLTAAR
inactive: [1] -0.037 | [2] 0.009 | [3] 0.021 | [4] 0.005 | [5] 0.004 | [6] 0 | [7] 0.08 | [8] -0.035 | [9] 0.03 | [10] 0.003 | [11] -0.053 | [12] -0.122 | [13] 0.028 | [14] 0.029 | [15] 0.01 | [16] -0.043 | [17] -0.006 | [18] 0.066 | [19] -0.038
active: [20] -0.244

COX20 isoform 2 (UniProt Q5RI15)
Sequence of UniProt Q5RI15 (Q5RI15 whole entry, looked up): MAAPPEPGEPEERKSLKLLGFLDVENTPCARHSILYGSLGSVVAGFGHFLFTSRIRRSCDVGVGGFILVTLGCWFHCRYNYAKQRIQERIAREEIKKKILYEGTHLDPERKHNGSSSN
active: [16] 0.294
inactive: [1] 0.035 | [2] -0.041 | [3] 0.102 | [4] 0.036 | [5] -0.038 | [6] -0.036 | [7] -0.041 | [8] 0.069 | [9] -0.04 | [10] -0.03 | [11] -0.019 | [12] 0.077 | [13] -0.01 | [14] 0 | [15] 0.004 | [17] -0.038 | [18] 0.005 | [19] 0.002 | [20] 0.081

COX15 (UniProt Q7KZN9)
Sequence of UniProt Q7KZN9 (Q7KZN9 whole entry, looked up): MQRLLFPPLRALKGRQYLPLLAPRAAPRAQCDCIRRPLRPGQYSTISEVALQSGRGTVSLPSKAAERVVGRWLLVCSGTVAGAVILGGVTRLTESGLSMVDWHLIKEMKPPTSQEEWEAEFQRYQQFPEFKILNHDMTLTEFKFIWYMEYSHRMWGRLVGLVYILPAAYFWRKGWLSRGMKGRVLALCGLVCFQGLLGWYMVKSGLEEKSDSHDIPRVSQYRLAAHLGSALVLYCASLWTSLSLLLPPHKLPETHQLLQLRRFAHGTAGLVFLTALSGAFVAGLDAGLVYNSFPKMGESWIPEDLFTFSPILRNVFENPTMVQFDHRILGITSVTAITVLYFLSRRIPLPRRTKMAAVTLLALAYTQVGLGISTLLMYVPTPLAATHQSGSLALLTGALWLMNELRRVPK
inactive: [1] 0.05 | [2] 0.024 | [3] 0.001 | [4] 0.003 | [5] -0.113 | [6] 0.005 | [7] 0.015 | [8] -0.077 | [9] -0.008 | [10] 0.009 | [11] 0.057 | [12] 0.023 | [13] -0.037 | [14] -0.018 | [15] 0.05 | [16] 0.021 | [17] 0.006 | [18] 0.085 | [19] -0.044 | [20] -0.015

CD55 isoform 7 (UniProt P08174)
Sequence of UniProt P08174 (P08174 whole entry, looked up): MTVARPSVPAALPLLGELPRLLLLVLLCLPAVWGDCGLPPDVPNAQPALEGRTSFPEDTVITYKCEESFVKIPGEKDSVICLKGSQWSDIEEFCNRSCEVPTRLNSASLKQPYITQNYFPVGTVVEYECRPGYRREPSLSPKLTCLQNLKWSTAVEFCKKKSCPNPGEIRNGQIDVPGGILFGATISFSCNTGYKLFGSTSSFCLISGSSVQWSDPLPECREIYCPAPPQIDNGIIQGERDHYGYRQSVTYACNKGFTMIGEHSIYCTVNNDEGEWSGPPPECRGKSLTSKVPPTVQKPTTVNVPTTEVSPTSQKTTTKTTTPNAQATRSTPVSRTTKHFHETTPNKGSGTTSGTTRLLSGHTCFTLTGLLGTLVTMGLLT
active: [20] 0.228
inactive: [1] 0.037 | [2] -0.006 | [3] 0.021 | [4] 0.049 | [5] 0.072 | [6] -0.031 | [7] -0.053 | [8] 0.088 | [9] 0 | [10] -0.057 | [11] 0.172 | [12] 0.096 | [13] -0.031 | [14] 0.086 | [15] 0.02 | [16] -0.006 | [17] -0.042 | [18] -0.078 | [19] -0.005

CDK9 isoform 2 (UniProt P50750)
inactive: [1] 0.053 | [2] -0.067 | [3] -0.001 | [4] -0.084 | [5] 0.155 | [6] -0.052 | [7] 0.024 | [8] 0.036 | [9] 0.014 | [10] 0.002 | [11] -0.01 | [12] 0.078 | [13] 0.064 | [14] -0.06 | [15] 0.016 | [16] -0.092 | [17] -0.042 | [18] -0.019 | [19] 0.178 | [20] 0.205

CPSF1 (UniProt Q10570)
inactive: [1] -0.017 | [2] 0 | [3] -0.123 | [4] -0.083 | [6] -0.115 | [7] 0.014 | [8] -0.005 | [9] 0.058 | [10] -0.024 | [11] 0.053 | [12] -0.105 | [13] 0.031 | [14] -0.038 | [15] -0.02 | [16] 0.026 | [17] -0.104 | [18] 0.011 | [19] 0.116 | [20] 0.165
active: [5] 0.453

CBX5 (UniProt P45973)
inactive: [1] 0.051 | [2] 0.029 | [3] 0.073 | [4] 0.113 | [5] 0.027 | [6] 0.045 | [7] 0.085 | [8] -0.051 | [9] 0.043 | [10] -0.05 | [11] -0.033 | [12] -0.128 | [13] 0.048 | [14] -0.022 | [15] -0.034 | [16] -0.057 | [17] -0.034 | [18] -0.012 | [19] -0.121 | [20] -0.003

CHEK1 (UniProt O14757)
inactive: [1] -0.023 | [2] -0.013 | [3] 0.05 | [4] 0.037 | [5] -0.048 | [6] 0.017 | [7] 0 | [8] -0.022 | [9] 0.029 | [10] 0.033 | [11] -0.137 | [13] 0.005 | [14] 0.055 | [15] -0.012 | [16] -0.101 | [17] 0.003 | [18] 0.046 | [19] -0.029 | [20] -0.159
active: [12] -0.274

CLPX (UniProt O76031)
Sequence of UniProt O76031 (O76031 whole entry, looked up): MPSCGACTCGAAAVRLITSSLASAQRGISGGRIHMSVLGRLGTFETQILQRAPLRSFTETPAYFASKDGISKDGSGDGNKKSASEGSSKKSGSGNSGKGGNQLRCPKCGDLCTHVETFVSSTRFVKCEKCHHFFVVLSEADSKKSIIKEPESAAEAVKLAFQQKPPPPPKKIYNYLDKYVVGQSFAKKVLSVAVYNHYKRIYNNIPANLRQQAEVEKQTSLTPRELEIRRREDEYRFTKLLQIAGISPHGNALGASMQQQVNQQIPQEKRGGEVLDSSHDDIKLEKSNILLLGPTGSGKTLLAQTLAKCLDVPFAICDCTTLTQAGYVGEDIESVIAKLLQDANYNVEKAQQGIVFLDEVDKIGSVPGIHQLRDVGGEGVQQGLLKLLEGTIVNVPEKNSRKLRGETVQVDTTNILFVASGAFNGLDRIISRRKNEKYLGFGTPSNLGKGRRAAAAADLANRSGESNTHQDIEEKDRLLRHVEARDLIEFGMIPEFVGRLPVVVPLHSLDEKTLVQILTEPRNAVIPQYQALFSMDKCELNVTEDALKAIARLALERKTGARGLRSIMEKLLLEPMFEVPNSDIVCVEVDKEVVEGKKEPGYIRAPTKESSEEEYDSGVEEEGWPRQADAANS
inactive: [1] 0.022 | [2] -0.013 | [3] -0.008 | [4] 0.012 | [5] 0 | [6] -0.011 | [7] -0.013 | [8] -0.002 | [9] 0.02 | [10] -0.013 | [11] 0.039 | [12] 0.192 | [13] -0.06 | [14] -0.019 | [15] -0.03 | [16] -0.022 | [17] 0.026 | [18] -0.009 | [19] -0.01 | [20] 0.072
